Measurements taken from the supplement of paper PMC6953052.
Counter-ions that a name gives are not always drawn. Over roughly 1,700 compounds, “fraction of GFP-LC3-positive cells (≥5 vesicles/cell)” has its median near 0.058; the highest 2% begin near 0.59. Only a selection was taken, and the highest values are over-represented in it overall.

tested on: CbCln3 +/+ GFP-LC3 cerebellar neuronal cells; test: fraction of GFP-LC3-positive cells (≥5 vesicles/cell); higher = more autophagosome accumulation
Summary of the method: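 In 384-well plates at 2 × 10^3 cells per well, GFP-LC3-expressing wild-type or mutant CbCln3 cerebellar cells took ~50 nL of compound in DMSO by pin transfer, in duplicate, for 24 h at 33 °C. Staining with Hoechst 33342 and LysoTracker Red over the final 30 min preceded fixation in 3.2% PFA and imaging of three fields per well at 10×. CellProfiler then counted GFP-LC3 vesicles in each cell, and out-of-focus images were dropped before the fraction of cells with 5 or more vesicles was averaged over duplicates.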

| SMILES | fraction of GFP-LC3-positive cells |
| --- | --- |
| OC[C@H]1O[C@@H](n2cnc3cc(Cl)c(Cl)cc32)C(O)[C@H]1O (stereo partly drawn) | 0.0687 |
| C=C1[C@@H](O)C2O[C@@]3(CCC2O[C@@H]1C(O)C[C@H](C)C1O[C@@]2(CCCCO2)CC[C@H]1C)CC[C@@H](/C=C/[C@@H](C)[C@@H]1CC(C)=C[C@@]2(O[C@H](C[C@@](C)(O)C(=O)O)CCC2O)O1)O3 (stereo partly drawn) [okadaic acid] | 0.831 |
| CCN1C[C@]2(COC)CC[C@H](O)[C@]34C1[C@H](C[C@H]23)[C@@]1(O)C[C@H](OC)[C@H]2C[C@@H]4[C@@H]1[C@H]2OC(C)=O [Condelphine] | 0.043 |
| O=C(O)/C=C\C(=O)O.O=C(O)/C=C\C(=O)O.c1ccc2nc(N3CCNCC3)ccc2c1 [Quipazine dimaleate salt] | 0.041 |
| C[C@H]1CCC/C=C/C2C[C@H](O)C[C@H]2[C@H](O)/C=C/C(=O)O1 (stereo partly drawn) [brefeldin A] | 0.0802 |
| C=C1[C@@H](C)[C@H]2[C@H](Cc3ccccc3)NC(=O)[C@]23[C@H](OC(C)=O)/C=C/[C@](C)(O)C(=O)[C@@H](C)C/C=C/[C@H]3[C@@H]1O [cytochalasin D] | 0.411 |
| CCCC[C@@H](C)[C@@H](OC(=O)C[C@@H](CC(=O)O)C(=O)O)[C@H](C[C@@H](C)C[C@H](O)CCCC[C@@H](O)C[C@H](O)[C@H](C)N)OC(=O)C[C@H](CC(=O)O)C(=O)O [Fumonisin B1] | 0.0462 |
| CCN1C[C@]2(C)CC[C@H](O)[C@]34C1[C@H](C[C@H]23)[C@@]1(O)C[C@H](OC)[C@H]2C[C@@H]4[C@@H]1C2O (stereo partly drawn) [Karakoline] | 0.0388 |
| CNc1ccc2oc(C[C@@H]3OC4(CC[C@@H]3C)O[C@H](C(C)C(=O)c3ccc[nH]3)[C@H](C)C[C@H]4C)nc2c1C(=O)O (stereo partly drawn) | 0.276 |
| C=C(C)[C@H]1O[C@H]2CC[C@@]3(C)[C@@](O)(CC[C@H]4[C@@H]5OC(C)(C)[C@H]6C[C@@H]7C(=C)Cc8c(Cl)cc9[nH]c(c5c9c8[C@@]76O)[C@@]43C)[C@]23O[C@@H]3[C@H]1O | 0.667 |
| CN1C2CCCC1CC(=O)C2.Cl [Pseudopelletierine hydrochloride] | 0.111 |
| CN[C@@H]1C[C@H]2O[C@@](C)([C@@H]1OC)n1c3ccccc3c3c4c(c5c6ccccc6n2c5c31)C(=O)NC4 [staurosporine] | 0.542 |
| CCCCCCCCCCCCCCCCOC[C@H](COP(=O)([O-])OCC[N+](C)(C)C)OC(C)=O | 0.0259 |
| CCCCCC1OC1C/C=C\CCCCCCCC(=O)O (stereo not drawn) [Leukotoxin B (12,13-EODE)] | 0.0763 |
| CCCCCC1OC1C/C=C\CCCCCCCC(=O)O (stereo not drawn) | 0.062 |
| Cc1c2ccncc2c(C)c2c1[nH]c1ccccc12 [Ellipticine] | 0.984 |
| Cc1nccc2c1[nH]c1ccccc12.Cl [Harmane hydrochloride] | 0.0738 |
| O=C1C=C2C=C[C@@H]3CC2(O1)[C@H]1CCCCN31 [Securinine] | 0.0519 |
| CC(C)(C)NCC(O)c1cc(Cl)c(N)c(Cl)c1.Cl (stereo not drawn) [Clenbuterol hydrochloride] | 0.0519 |

| SMILES | fraction of GFP-LC3-positive cells |
| --- | --- |
| CC[C@@H](CO)NC(=O)[C@@H]1C=C2c3cccc4[nH]cc(c34)C[C@H]2N(C)C1.O=C(O)/C=C\C(=O)O [Methylergometrine maleate] | 0.0308 |
| CC1=CC(=O)C2=C(C)C[C@H](O)[C@@H]3[C@H](OC(=O)[C@H]3C)[C@@H]12.O [Austricine] | 0.0585 |
| Clc1ccc(C2CC3CCC2N3)cn1 (racemic) [epibatidine (+/-)] | 0.0633 |
| N#CC(C#N)=NNc1ccc(OC(F)(F)F)cc1 | 0.918 |
| C[C@@H]1O[C@@H](O[C@@H]2C=C3CCC4C(CC[C@]5(C)[C@@H](c6ccc(=O)oc6)CC[C@]45O)[C@@]3(C)CC2)[C@H](O)[C@H](O)[C@H]1O (stereo partly drawn) [Proscillaridin A] | 0.0563 |
| CN1Cc2c(ccc3c2OCO3)[C@@H]2[C@H]1c1cc3c(cc1C[C@@H]2O)OCO3.O [Chelidonine (+)] | 0.593 |
| CN1CCC2=C[C@H](O)[C@H]3OC(=O)c4cc5c(cc4[C@H]3[C@@H]21)OCO5 [Hippeastrine hydrobromide] | 0.0629 |
| CN1CCc2cc3c(cc2[C@H]1[C@@H]1OC(=O)c2c1ccc1c2OCO1)OCO3 [Bicuculline (+)] | 0.0481 |
| CCCCCC[C@H]1C(=O)O[C@H](C)C(NC(=O)c2cccc(NC=O)c2O)C(=O)O[C@@H](C)[C@@H]1OC(=O)CC(C)C (stereo partly drawn) [Antimycin A] | 0.0705 |
| CC/C=C\C[C@@H](/C=C/C=C\C/C=C\C/C=C\CCCC(=O)O)OO | 0.0447 |
| C/C1=C/C(=O)O[C@@H]2C[C@@H](CC[C@H](C)/C=C\CC1)O[C@@](O)([C@@H]1CSC(=O)N1)C2 [Latrunculin B] | 0.94 |
| COC1=CC(=O)OC(/C=C/c2ccccc2)C1 (racemic) [Kavain (+/-)] | 0.0407 |
| O=c1[nH]c2ccccc2n1C1CCN(CCCC(c2ccc(F)cc2)c2ccc(F)cc2)CC1 [Pimozide] | 0.0546 |
| COc1ccc2c(c1OC)CN1CCc3cc4c(cc3C1C2)OCO4 (stereo not drawn) [(d,l)-Tetrahydroberberine] | 0.0361 |
| COc1ccc2c(c1OC)C(=O)O[C@@H]2[C@H]1c2cc3c(cc2CCN1C)OCO3.Cl [Hydrastine hydrochloride] | 0.0565 |
| COc1cc([C@@H]2c3cc4c(cc3[C@H](O)[C@H]3COC(=O)[C@H]23)OCO4)cc(OC)c1OC [Podophyllotoxin] | 0.682 |
| CCCCC/C=C\C/C=C\C/C=C\C/C=C\CCCC(=O)NCCO | 0.0573 |
| CCCCC/C=C\C/C=C\C/C=C\C/C=C\CCCC(=O)NCCO [Anandamide (20:4, n-6)] | 0.0367 |
| COC(=O)[C@@]1(O)C[C@@H]2O[C@@]1(C)n1c3ccccc3c3c4c(c5c6ccccc6n2c5c31)C(=O)NC4 | 0.16 |
